Measured values published in the supplement of paper PMC9262897, “Low-cost anti-mycobacterial drug discovery using engineered E. coli” (Nature Communications, 2022).
Structures can show the parent of a compound that is named as a salt. ± gives the standard deviation of the averaged measurements.

Test system: E. coli TESEC Mtb Alr
Assay: growth (OD600 after 10 h); higher = more growth (less inhibition)
Conditions: compound 0.1 mM
Protocol: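 TESEC Mtb Alr E. coli, or the Alr+ wild-type control, in 384-well plates with Prestwick library compounds at 0.1 mM and 1% DMSO, across arabinose induction levels of 1E3 to 1E7 nM. Growth is read as OD600 after 10 h at 37 °C in triplicate biological replicates.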

[1] = arabinose 1000 nM, raw OD600 reference: median of DMSO wells 0.294, cell-free background 0.041
[2] = arabinose 10000 nM, raw OD600 reference: median of DMSO wells 0.264, cell-free background 0.041
[3] = arabinose 100000 nM, raw OD600 reference: median of DMSO wells 0.201, cell-free background 0.041
[4] = arabinose 1000000 nM, raw OD600 reference: median of DMSO wells 0.193, cell-free background 0.041
[5] = arabinose 10000000 nM, raw OD600 reference: median of DMSO wells 0.146, cell-free background 0.041

SMILES | growth [1] | growth [2] | growth [3] | growth [4] | growth [5]
CC(Cc1ccc(O)cc1)NCC(O)c1cc(O)cc(O)c1 (stereo not given) [Fenoterol hydrobromide] | 0.283 ± 0.02 | 0.266 ± 0.0076 | 0.184 ± 0.0055 | 0.19 ± 0.0033 | 0.143 ± 0.0091
C[C@]12CC[C@H](O)C[C@H]1CC[C@@H]1[C@@H]2C[C@@H](O)[C@]2(C)[C@@H](C3=CC(=O)OC3)CC[C@]12O [Digoxigenin] | 0.299 ± 0.018 | 0.257 ± 0.0041 | 0.201 ± 0.016 | 0.17 ± 0.0032 | 0.14 ± 0.0016
COc1ccc(C(CN(C)C)C2(O)CCCCC2)cc1 (stereo not given) [Venlafaxine] | 0.301 ± 0.016 | 0.251 ± 0.01 | 0.185 ± 0.013 | 0.178 ± 0.0042 | 0.137 ± 0.0036
C[C@]12CC[C@H]3[C@@H](CCC4=CC(=O)CC[C@@H]43)[C@@H]1CC[C@@H]2O [Nandrolone] | 0.201 ± 0.014 | 0.226 ± 0.012 | 0.118 ± 0.0031 | 0.0814 ± 0.0003 | 0.115 ± 0.0021
C[C@@H]1O[C@@H](O[C@@H]2C=C3CC[C@@H]4[C@H](CC[C@]5(C)[C@@H](c6ccc(=O)oc6)CC[C@]45O)[C@@]3(C)CC2)[C@H](O)[C@H](O)[C@H]1O [Proscillaridin A] | 0.247 ± 0.0077 | 0.256 ± 0.016 | 0.13 ± 0.0072 | 0.108 ± 0.0053 | 0.134 ± 0.0043
C[C@@H]1CC[C@H]2[C@@H](C)C(=O)O[C@@H]3O[C@@]4(C)CC[C@@H]1[C@]32OO4 [Artemisinin] | 0.121 ± 0.0046 | 0.194 ± 0.0057 | 0.142 ± 0.013 | 0.109 ± 0.0053 | 0.135 ± 0.0031
O=c1[nH]oc2c1CCNC2 [THIP Hydrochloride] | 0.316 ± 0.0096 | 0.266 ± 0.0055 | 0.2 ± 0.019 | 0.194 ± 0.014 | 0.136 ± 0.0034
CC(=O)OCC(=O)[C@H]1CC[C@H]2[C@@H]3CC[C@H]4C[C@H](O)CC[C@]4(C)[C@H]3C(=O)C[C@]12C [Alfadolone acetate] | 0.196 ± 0.003 | 0.222 ± 0.0029 | 0.194 ± 0.0054 | 0.153 ± 0.0021 | 0.109 ± 0.0024
